Hits are enriched below; roughly 2.9% of the tested compounds scored in any of these assays.
CF NFkB inh: inhibitors of PAF-induced NF-kB signaling, primary screen, cell-based, GFP fluorescence, uHTS; KKLEB NF-kB-GFP reporter, GFP fluorescence overnight; actives 0.86% (n = 360,000); inhibition, % at 5 µM;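 active = at least 50% inhibition at 5 µM, scaled per plate between neutral and stimulator controls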;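 note: PAF is a Pseudomonas aeruginosa culture filtrate used as stimulus; plate controls were PAF-stimulated DMSO wells for no effect and unstimulated DMSO wells for full effect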
KKLEB cytotox: cytotoxicity in KKLEB CF airway cells, primary screen, cytotoxicity control for CF NF-kB inhibitor project, cell-based, uHTS, fluorescence assay plates. KKLEB CF airway cells viability, ATPlite luminescence, overnight; active compounds read low; cells stimulated with P. aeruginosa culture filtrate. activity change (cytotoxicity), % at 5 µM. actives 0.36% (n = 360,000). AID 602141, 2011;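 active = corrected activity change at or below -50% at 5 µM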
Peg3 prom inh: Peg3 promoter-driven luciferase inhibitors, primary screen, cell-based, HeLa, luciferase luminescence; HeLa PEG-Prom luciferase reporter, overnight; inhibition, % at 20 µM; actives 1.7% (n = 360,000);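 active = inhibition of at least 50% at 20 µM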
HIF-2a inh: HIF-2a reporter inhibitors, primary screen, luminescence, 786-0 RCC cells; 786-0 RCC cells HIF-2a reporter, luciferase luminescence, overnight; AID 624352, 2012; inhibition, % at 18.8 µM; actives 0.72% (n = 360,000);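 active = inhibition of the luminescence signal of 40% or more relative to plate controls, in a single-dose primary screen at 18.75 µM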
Shn3 inh set2: reduction of Shn3 3'UTR firefly luciferase signal, primary screen, Schnurri-3 inhibitor project, cell-based, Clone20 osteoblasts, set 2; Clone20 osteoblast Shn3 3'UTR firefly luciferase, 24 h; inhibition, % at 12.5 µM; actives 0.52% (n = 360,000);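 active = mean inhibition of at least 75% with every replicate also reaching 75%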;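 note: 0% = median of neutral control wells and 100% = pilot-screen positive control compound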
EBV LMP1 NFkB: EBV LMP1-driven NF-kappaB luciferase reporter inhibitors, primary screen, cell-based, luminescence, single point; LMP1-induced NF-kappaB luciferase reporter cells; inhibition, % at 12.5 µM; actives 0.69% (n = 350,000); in the data active = inhibition above about 41%;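 note: 0% = neutral control wells and 100% = reference inhibitor control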
Mdm2-MdmX confirm: retested Mdm2-MdmX interaction blockers, confirmation, cell-based, luminescence, single concentration, set 2 | shares compounds with HIF-2a inh | SaOS-2 split-luciferase Mdm2/MdmX complementation | inhibition, % at 8 µM | actives 99% (n = 740);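 active = mean inhibition of the luminescence signal across two replicates at or above 26 percent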
Target sequence (O15151 whole entry, looked up): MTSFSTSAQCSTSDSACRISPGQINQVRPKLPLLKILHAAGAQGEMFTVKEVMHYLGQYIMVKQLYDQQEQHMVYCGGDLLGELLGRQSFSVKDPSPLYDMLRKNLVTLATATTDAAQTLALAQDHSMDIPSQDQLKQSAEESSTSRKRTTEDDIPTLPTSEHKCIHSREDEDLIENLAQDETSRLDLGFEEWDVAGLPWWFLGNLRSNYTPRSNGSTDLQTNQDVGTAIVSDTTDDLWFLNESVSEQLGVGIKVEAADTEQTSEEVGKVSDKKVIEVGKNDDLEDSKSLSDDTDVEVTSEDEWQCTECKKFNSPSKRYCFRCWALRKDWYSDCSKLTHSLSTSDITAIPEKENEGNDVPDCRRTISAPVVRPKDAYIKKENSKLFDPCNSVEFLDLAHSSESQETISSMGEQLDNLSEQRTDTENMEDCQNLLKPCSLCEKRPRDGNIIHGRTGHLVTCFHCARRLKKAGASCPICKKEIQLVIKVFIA
Target sequence (Q00987 whole entry, looked up): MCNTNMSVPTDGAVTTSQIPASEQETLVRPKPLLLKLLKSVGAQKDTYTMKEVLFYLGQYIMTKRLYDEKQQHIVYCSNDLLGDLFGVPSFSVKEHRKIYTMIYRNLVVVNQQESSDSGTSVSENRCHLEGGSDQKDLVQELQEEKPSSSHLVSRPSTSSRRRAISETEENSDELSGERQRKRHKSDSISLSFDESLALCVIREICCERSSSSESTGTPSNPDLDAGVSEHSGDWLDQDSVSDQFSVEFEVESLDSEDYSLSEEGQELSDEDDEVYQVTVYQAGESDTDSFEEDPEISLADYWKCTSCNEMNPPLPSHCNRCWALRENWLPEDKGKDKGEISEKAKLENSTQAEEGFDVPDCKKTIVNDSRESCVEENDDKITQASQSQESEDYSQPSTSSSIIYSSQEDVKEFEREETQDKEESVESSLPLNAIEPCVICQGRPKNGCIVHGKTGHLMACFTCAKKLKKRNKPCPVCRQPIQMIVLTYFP
HIF-2a conf: HIF-2a reporter inhibitor retest, confirmation, luminescence, 786-0 RCC cells. shares compounds with HIF-2a inh. HIF-2a luciferase reporter luminescence, overnight. inhibition, % at 18.8 µM. actives 56% (n = 1,800);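 active = mean inhibition across four replicates of at least 40 percent at the single tested concentration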
HIF-1a cs: HIF-1a luciferase reporter signal reduction – MiaPaCa-2 cells, single concentration, counter-screen for HIF-2a inhibitor project, confirmation; shares compounds with HIF-2a inh; MiaPaCa-2 HIF-1a luciferase reporter, desferoxamine, overnight; inhibition, % at 18.8 µM; actives 72% (n = 1,800); AID 651589, 2012;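 active = mean inhibition of the reporter signal across four replicates at the single tested dose of 50% or more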
* marks the source's active call; other numbers are inactive results; / = no result given.

SMILES	CF NFkB inh	KKLEB cytotox	Peg3 prom inh	HIF-2a inh	Shn3 inh set2	EBV LMP1 NFkB	Mdm2-MdmX confirm	HIF-2a conf	HIF-1a cs
Cn1nnnc1Sc1ncnc2scc(-c3ccc(Br)cc3)c12	86*	-92*	103*	93*	96*	15	103*	100*	106*
O=C(N/N=C/c1ccc[nH]1)c1ccc(COc2cccc3cccnc23)cc1	42	-54*	89*	25	90*	47*	97*	/	/
Clc1ccc(-n2ncc3c(N4CCCCCC4)ncnc32)cc1	-22	-52*	24	66*	66	41*	/	84*	102*
Cc1cc(C)c2nc(C)cc(N/N=C/c3ccc(O)cc3)c2c1	8	-81*	108*	93*	71	-20	103*	/	/
COc1cc(/C=C/C(=O)NC(C)(C)C)ccc1OCc1ccccc1	-4	4	10	6	34	-14	/	/	/
CCN(CC)S(=O)(=O)c1ccc(N2CCOCC2)c(NC(=O)c2cccc3ccccc23)c1	-11	5	34	11	17	-3	/	/	/
CC(C)=NOc1cc(NC(=O)CCl)cc([N+](=O)[O-])c1	79*	-57*	110*	44*	74	-4	103*	66*	106*
COc1ccc(CNC(=O)COC(=O)CCCOc2ccc(Cl)cc2Cl)cc1	12	-1	11	43*	-16	-7	/	29	20
COc1ccccc1NC(NC(=O)c1cccnc1)C(Cl)(Cl)Cl (stereo unspecified)	-13	4	6	12	11	-3	/	/	/
COc1ccc(CS(=O)(=O)/C(Cl)=C(/Cl)C(=O)Nc2ccc(OC)nc2)cc1	88*	-86*	104*	93*	98*	91*	103*	/	/
COc1cc(/C=N/Nc2nc(Nc3ccc(C)cc3)nc(-n3nc(C)cc3C)n2)cc(OC)c1OC	48	7	48	-3	71	24	/	/	/
COc1ccccc1CNc1nc(NCc2ccc(NC(C)=O)cc2)c2sccc2n1	-27	-20	72*	57*	-3	/	/	14	70*
O=C1C(=O)c2ccc(-c3ccccc3)cc2-c2ccccc21	102*	-100*	101*	93*	96*	91*	103*	/	/
C[C@@H]1COC(=O)[C@@H](CC(=O)OC(C)(C)C)C/C=C\C[C@@H](CC(=O)N[C@H](CO)Cc2ccccc2)C(=O)N1	-14	9	-8	9	-11	34	/	/	/
COc1cc(CNC2CCCC2)cc(Cl)c1OCc1ccc(F)cc1	3	-6	5	17	-10	-4	/	/	/
O=S1(=O)CC(N2CCN(c3ccccn3)CC2)CN1C1CCCCC1 (stereo unspecified)	-8	-4	11	-4	-29	/	/	/	/
Cc1ccc(-c2nc(NCCCN(C)C)c3ccccc3n2)cc1	2	-9	-47	-41	10	-21	/	/	/
CC(C)OC1=CC(=O)OC(c2cccc(Cl)c2)C1 (stereo unspecified)	/	/	/	-17	/	/	/	/	/
COc1nn(-c2ccccc2)c(=O)c(Cl)c1Cl	91*	-66*	105*	93*	2	1	/	65*	106*
Cc1cc(C(=O)Nc2ccc(CC(=O)O)cc2)c(C)o1	-18	5	-17	49*	4	1	/	60*	44
C/C(=N\Nc1cc(C)nc(-c2ccccc2O)n1)c1ccccc1O	80*	-19	27	-51	-15	-13	73*	/	/
CCOc1ccccc1C(=O)Nc1ccc2nc(N3CCN(c4ncccn4)CC3)cc(C)c2c1	/	/	/	/	/	/	98*	/	/
COc1ccc(NC(=O)CC2C(=O)N(C)C(=S)N2CCc2ccccc2F)cc1 (stereo unspecified)	-24	1	19	-3	-3	2	/	/	/
COc1ccc2c(c1)c1c(c(=O)n(-c3ccc(C)cc3)c(=O)n1CC(=O)NCC1CCCO1)n2C (stereo unspecified)	0	0	5	8	-23	3	/	/	/
O=C(CSc1cn[nH]n1)Nc1nc2ccccc2s1	-8	16	-89	-125	-52	-23	/	/	/
SMILES	CF NFkB inh	KKLEB cytotox	Peg3 prom inh	HIF-2a inh	Shn3 inh set2	EBV LMP1 NFkB	Mdm2-MdmX confirm	HIF-2a conf	HIF-1a cs
C/C(=N\OC(=O)Nc1ccc(Cl)cc1)c1ccc(F)c(F)c1	15	4	-58	-121	-2	-10	/	/	/
c1ccc(-c2nnc(NC3=NCCC3)o2)cc1	-3	8	-107	-54	1	6	/	/	/
O=[N+]([O-])c1cc(-c2ncccn2)c([N+](=O)[O-])s1	16	10	104*	91*	5	11	/	40*	52*
COc1cccc(NC(=O)CSc2nc3c([nH]c4ccccc43)c(=O)n2C)c1	2	-17	59*	51*	15	-53	/	0	26
COC(=O)CCS(=O)(=O)c1nc(-c2ccccc2)cc(C(F)(F)F)n1	87*	-60*	107*	88*	76	-37	103*	99*	107*
O=C1C(=Cc2ccncc2)CCCc2ccccc21	25	12	17	12	32	7	/	/	/
CC1(C)Cc2c(cnn2-c2ccccc2)C(NC(=O)CCc2ccc(=O)[nH]n2)C1 (stereo unspecified)	-32	13	5	17	16	11	/	/	/
O=C(CCCN1C(=O)/C(=C/c2ccccc2)SC1=S)Nc1ccc(C(=O)O)c(O)c1	-12	9	-3	-5	9	6	/	/	/
COc1cc(OC)c(OC)cc1/C=N/NC(=O)c1cc(-c2cccn2C)n[nH]1	-7	1	-4	17	1	-5	/	/	/
CS(=O)(=O)c1ccc(C(=O)N2CCN(C(=O)c3ccco3)CC2)cc1	11	3	5	7	-14	-1	/	/	/
O=C(NC(c1ccc(Cl)cc1)c1ccsc1)C1CCN(Cc2cccc(Cl)c2)CC1 (stereo unspecified)	7	-8	16	-6	-1	/	/	/	/

Assay outcomes (PubChem)
